Experimental data as given in PubChem BioAssay AID651599 (National Center for Advancing Translational Sciences (NCATS), 2012).
Inconclusive results are not listed. The call rests on the fitted dose curve; in most records, active means well fitted inhibition curve with a large enough effect; inconclusive means small, poorly fitted or top-dose-only effect; inactive means no such curve, though single readings can be large or run the other way.

target: Tumor susceptibility gene 101 protein (Homo sapiens) (UniProt Q99816); test: qHTS Assay for Iinhibitors of HIV-1 Budding by Blocking the Interaction of PTAP/TSG101: Hit Validation in TR assay; settings: Tsg101 binding domain + Texas Red-labeled PTAP peptide, fluorescence polarization, 20 min; series mostly up to 57.5 µM; activity change, negative = inhibition: at the top concentration
Sequence (Q99816 whole entry, looked up, the tested form may be a part): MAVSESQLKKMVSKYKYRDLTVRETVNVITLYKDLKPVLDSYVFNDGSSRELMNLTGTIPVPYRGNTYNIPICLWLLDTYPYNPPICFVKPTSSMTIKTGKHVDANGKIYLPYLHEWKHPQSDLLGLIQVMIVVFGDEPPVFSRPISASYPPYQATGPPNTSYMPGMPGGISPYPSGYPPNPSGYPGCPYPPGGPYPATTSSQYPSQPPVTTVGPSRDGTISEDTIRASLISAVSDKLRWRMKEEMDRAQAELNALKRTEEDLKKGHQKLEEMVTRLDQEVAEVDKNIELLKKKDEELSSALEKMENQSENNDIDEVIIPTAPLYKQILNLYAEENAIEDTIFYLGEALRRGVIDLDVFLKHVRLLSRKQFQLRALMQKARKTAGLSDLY
Method in brief: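 Fluorescence polarization: Tsg101 binding domain (10 uM final) with Texas Red-labelled PTAP peptide (50 nM final) in HEPES pH 7.5, 0.15 M NaCl, Tween 20, EDTA, TCEP; 20 min binding at room temperature after compound addition.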
On the % scale 0 is the no-effect control and ±100 the full control effect.

Activity change, negative = inhibition, inactive:
Cn1c(=O)c2nc3ccc(NC(=O)C(F)(F)F)cc3nc2n(C)c1=O -13.7%
CCN(CC)C(=O)c1sc2nc(-c3cccs3)cc(-c3cccs3)c2c1N -10.4%
CSc1c(C#N)c(N)nc2sc(C(=O)c3ccc(Cl)c(Cl)c3)c(N)c12 8.16%
COc1ccc2nc3ccccc3[n+]([O-])c2c1 -10.9%
Cc1ccc(CSc2nnc3c(n2)OC2(Nc4ccccc4-3)C(=O)Nc3ccc(F)cc32)cc1 (stereo not given) 3.74%
